Screening data from PubChem BioAssay.
Shown are actives, neighbours in structure and some others; about 4.7% of the full set was active somewhere.
D1 antag: blocks dopamine activation of the human D1 receptor. actives 3.2% (n = 360,000). AID 504652. P21728. activity change, negative = inhibition, % at 10 µM. HEK293 TREx D1 cells, calcium flux, dopamine EC80; hits give low values; in the data active = activity change below about -30%
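HEK293 T-REx cells expressing inducible, force-coupled D1 receptor; no-wash Ca dye, 30–90 min RT. Cmpd → 180 s read at 1 Hz → EC80 DA → 180 s read.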
D1 potentiator: enhances dopamine response at the human D1 receptor. HEK293 TREx D1 cells, calcium flux, dopamine EC20 potentiation. potentiation, % at 10 µM. actives 0.036% (n = 360,000); in the data active = potentiation above about 30%
D1 agonist: human D1 receptor agonism. actives 1% (n = 360,000). activation, % at 2 µM. AID 504660. P21728. HEK293 T-REx D1 cells, calcium flux, agonist mode
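Inducible HEK293 T-REx D1 cells, force-coupled to calcium signalling, were plated at 4000 cells/well with tetracycline and held overnight at 30 C. After no-wash calcium dye loading, compound-evoked calcium rise over 180 s flagged agonists.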
TRHR enhancer: TRH receptor (human) allosteric enhancement; P34981; TRHR cells, fluo-8 calcium fluorescence, EC20 TRH enhancement; enhancement, % at 2 µM; actives 0.66% (n = 360,000); in the data active = enhancement above about 30%
Target sequence (P34981 whole entry, looked up): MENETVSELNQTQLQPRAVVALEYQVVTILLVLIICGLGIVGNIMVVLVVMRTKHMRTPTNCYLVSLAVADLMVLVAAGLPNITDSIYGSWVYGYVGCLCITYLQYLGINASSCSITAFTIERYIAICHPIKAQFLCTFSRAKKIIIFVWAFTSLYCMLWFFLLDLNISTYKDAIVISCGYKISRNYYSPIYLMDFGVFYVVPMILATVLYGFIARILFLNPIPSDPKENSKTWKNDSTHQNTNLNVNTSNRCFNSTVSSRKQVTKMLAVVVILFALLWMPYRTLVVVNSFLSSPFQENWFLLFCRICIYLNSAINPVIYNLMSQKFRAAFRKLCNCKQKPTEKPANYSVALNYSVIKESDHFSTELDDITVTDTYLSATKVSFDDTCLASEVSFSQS
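Enhancer read-out: after compound pinning and an initial kinetic agonist-mode read, an EC20 of TRH (10 nM final) was injected and fluo-8 calcium signal (Ex 480/Em 530) followed at 1 s/cycle for 100 cycles in TRHR-expressing cells.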
TRHR agonist: activates the human TRH receptor. P34981. TRHR cells, calcium flux fluo-8, FDSS agonist mode. activation, % at 2 µM. actives 0.18% (n = 360,000)
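TRHR-expressing cells, plated overnight in medium with 10% serum, were loaded with fluo-8 calcium dye at room temperature. After a 10 s baseline, library compound was pin-added and calcium release was recorded kinetically (ex 480/em 530) as agonist response.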
Numbers stand for hits; 0 = inactive; - = no result given; ! = a repeat was not active. Cut-off read from the data, not from the text of the source, unless noted: active = activation above about 30%; inactive = the rest.

SMILES	D1 antag	D1 potentiator	D1 agonist	TRHR enhancer	TRHR agonist
CCN(C(=O)CCS(=O)(=O)c1cccc2nsnc12)c1cccc(C)c1	-57!	0	0	0	0
C=CCSC1=N/C(=C/c2ccsc2)C(=O)N1c1ccccc1	-58	0	0	0	0
CCCc1cc(=O)[nH]c(-n2[nH]c3c(c2=O)CCCC3)n1	0	0	67	0	0
CCCCN1C(=O)/C(=C/C=C2\N(C)c3ccccc3C2(C)C)SC1=S	0	0	67	0	0
CC1CCCN(CC(O)COc2ccc(-c3ccccc3)cc2)C1 (stereo not drawn)	0	0	41.6	0	0
COC(=O)CN1C(CN2CCOCC2)=Nc2ccc(Br)cc2C1c1ccccc1 (stereo not drawn)	-49	0	0	0	0
CCC(Cc1ccccc1)NS(=O)(=O)c1ccc2c(c1)NC(=O)C(C)S2 (stereo not drawn)	0	0	0	0	0
COc1cc(/C=N/NC(=O)CC2(C)OCCCO2)ccc1OCc1ccc(Cl)cc1Cl	0	0	0	0	0
COc1ccccc1N1CCN(C(CNC(=O)C(=O)NCCc2ccccc2)c2cccnc2)CC1 (stereo not drawn)	0	0	0	0	0
Cc1cccc2cc3c(N)c(C(=O)N4CCOCC4)sc3nc12	0	0	49	0	0
CCOc1ccc(NC2=NCC(=O)N2CCc2ccccc2)cc1	-65.2	0	101.7	0	0
O=C(COC(=O)c1cc(Cl)ccc1O)c1ccc2c(c1)OCO2	0	0	0	38	0
CC(C)CN1CN(Cc2ccccc2)CNC1=S	-31	0	0	0	0
CN1CCN(CCOC2Cc3ccccc3Sc3ccc(Cl)cc32)CC1 (stereo not drawn)	-66	0	0	0	0
Nc1cccc(-c2nc3ccc(C(=O)c4ccccc4)cc3[nH]2)c1	-31	0	0	0	0
Cc1nnc(NC(=O)c2ccco2)s1	-52.5	0	0	0	0
FC(F)C(F)(F)c1cc(-c2ccc(Cl)cc2)n[nH]1	-46	0	86	0	0
CCCNC(=O)Cn1c(=O)c2cccn2c2cccnc21	0	0	0	0	0
Cc1cc2c(s1)c1cnn(Cc3ccccc3F)c(=O)c1n2Cc1ccccc1F	0	0	0	0	0
COc1cccc(NC(=O)CCc2ccccc2)c1	-43.6	0	0	0	0
S=C(NCCCN1CCOCC1)N1CCN(c2ccccc2)CC1	0	0	0	0	0
C=CCN(c1ccccc1)S(=O)(=O)c1cccc(C(=O)OCC(=O)NC2CC2)c1	-34	0	0	0	0
Cc1cc2c(s1)c1cnn(Cc3cc(F)c(F)c(F)c3F)c(=O)c1n2C	0	0	0	0	0
O=S(=O)(c1ccc(Cl)cc1)N1CCN(S(=O)(=O)c2ccc3c(c2)OCCO3)CC1	0	0	0	0	0
Cc1ccc(-c2nsc(NC(=O)c3oc4cc(C)c(Cl)cc4c3C)n2)cc1	0	0	0	0	0
SMILES	D1 antag	D1 potentiator	D1 agonist	TRHR enhancer	TRHR agonist
Cc1coc2cc3oc(=O)ccc3cc12	0	0	0	0	0
O=C(O)c1cccnc1C(=O)N1CCc2c([nH]c3ccccc23)C1C(F)(F)F (stereo not drawn)	0	0	0	0	0
Cc1ccc(NC(=O)CN2C(=O)NC(C)(c3ccc(Cl)cc3)C2=O)cc1 (stereo not drawn)	0	0	0	0	0
CN=c1scc(-c2cccs2)n1/N=C/c1ccccc1O	0	0	0	0	0
CCN(CC)C(=O)CC(c1ccc(N(C)C)cc1)c1c(OC)cc(OC)c2ccc(=O)oc12 (stereo not drawn)	0	0	0	0	0
COC(=O)c1c(-c2ccccc2)csc1NC1=NS(=O)(=O)c2ccccc21	0	0	0	32.4	0
Cc1c(C(=O)N2CCC(C)CC2)c(S(=O)(=O)Nc2cccc(C(F)(F)F)c2)c(C)n1C	0	0	0	0	0
CCOC(=O)N1CCN(c2nc3ccccn3c(=O)c2C=O)CC1	0	0	0	0	0
Cc1ccccc1OCC(=O)N/N=C/c1ccc(N2CCOCC2)o1	0	0	0	0	0
